In the library only some 4.1% were active in any assay of this set; here they are far more common.
IDE act = IDE (human) activation, cell-based. 340,000 tested, 0.073% active. HEK cells, FAbeta-B cleavage, fluorescence polarization; 0% vehicle, 100% cell-free pure enzyme wells. activation, % at 5.96 µM. P14735;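 active = activation above the mean of all tested compounds plus 3 SD, set per screening campaign, cut at about 17% in these data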
ALR H2O2 inh = blocks human ALR sulfhydryl oxidase activity. P55789. purified ALR, DTT oxidation, H2O2 HRP-luminol luminescence. inhibition, % (concentration not given with the values). 290,000 tested, 3.8% active;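 active = mean replicate inhibition above about 79%, with every replicate also reaching it, limit read from the data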
Target sequence (P55789 whole entry, looked up): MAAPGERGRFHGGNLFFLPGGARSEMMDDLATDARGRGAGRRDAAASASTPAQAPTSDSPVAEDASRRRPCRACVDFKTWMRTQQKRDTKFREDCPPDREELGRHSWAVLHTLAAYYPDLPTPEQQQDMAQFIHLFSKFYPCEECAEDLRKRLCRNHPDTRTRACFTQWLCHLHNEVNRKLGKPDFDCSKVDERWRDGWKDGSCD
CaV13 FRET inh = Primary screen for inhibitors of IQ motif and Ca2+-dependent inactivation inhibitor domain binding in CACNA1D, Förster resonance energy transfer in living cells, …; 340,000 tested, 0.098% active; AID 743397; HEK cells, CFP/YFP FRET ICDI-IQ, plate reader, 10 min; percent FRET-ratio fall versus neutral wells; inhibition, % at 12.3 µM;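 active = mean replicate inhibition of at least 30% and at least 1% of replicates passing that level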;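 note: 0% = median of the neutral control wells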
IDE cell inh = inhibits human insulin-degrading enzyme in HEK cells; FAbetaB cleavage, fluorescence polarization; AID 434962; 320,000 tested, 0.41% active; inhibition, % at 5.59 µM;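 active = percent inhibition above the average of all tested compounds plus 3 SD, set per screening campaign, cut at about 16% in these data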;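 note: IDE supplied by intact live HEK cells; FP after avidin binding of uncleaved biotin substrate so inhibition keeps polarization high; 0% = DMSO wells and 100% = 60 µM reference IDE inhibitor Ii1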
PolyA inh = yeast polyadenylation inhibition; activity score, % at 12 µM; 300,000 tested, 0.02% active; S. cerevisiae SKY197-pL101 polyadenylation reporter, beta-gal luminescence; efflux-impaired pdr1/pdr3 knockout yeast; score 100 = 6 SD above DMSO;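 active = lowest replicate activity score at least 50, where 100 means six control SD above control mean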;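 note: yeast exposed to compound for 9 h at 30 °C; higher score means more reporter readthrough which indicates perturbed polyadenylation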
PfM18AAP inh-1 = blocks P. falciparum M18 aspartyl aminopeptidase; inhibition, % at 7.35 µM; recombinant PfM18AAP, H-Glu-NHMec fluorogenic cleavage; AID 1822; 290,000 tested, 1.2% active;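 active = inhibition above the campaign mean inhibition over all tested compounds plus 3 SD, cut at about 28% in these data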;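 note: 0% = plate median of test compound wells and 100% = 2 mM ZnCl2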
PfM18AAP inh-2 = confirmation of Plasmodium falciparum M18 aspartyl aminopeptidase inhibitors. inhibition, % at 7.35 µM. 2,400 tested, 28% active. recombinant PfM18AAP, H-Glu-NHMec fluorogenic cleavage. shares compounds with PfM18AAP inh-1;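 active = mean inhibition over replicate wells above the hit cutoff set for the earlier primary screen, cut at about 29% in these data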;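 note: 0% = median of test compound wells and 100% = 2 mM ZnCl2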
CTSL1 confirm = Cathepsin L (human) inhibition, confirmation; shares compounds with PfM18AAP inh-1; purified cathepsin L1, Z-Leu-Arg-MCA fluorescence; inhibition, % at 5.96 µM; 2,400 tested, under 10 active;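 active = average inhibition across replicates above the hit cutoff set in the earlier primary screen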;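 note: 0% = median of test compound wells and 100% = Z-Phe-Ala-diazomethylketone 1 µM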
Target sequence (P07711 whole entry, looked up): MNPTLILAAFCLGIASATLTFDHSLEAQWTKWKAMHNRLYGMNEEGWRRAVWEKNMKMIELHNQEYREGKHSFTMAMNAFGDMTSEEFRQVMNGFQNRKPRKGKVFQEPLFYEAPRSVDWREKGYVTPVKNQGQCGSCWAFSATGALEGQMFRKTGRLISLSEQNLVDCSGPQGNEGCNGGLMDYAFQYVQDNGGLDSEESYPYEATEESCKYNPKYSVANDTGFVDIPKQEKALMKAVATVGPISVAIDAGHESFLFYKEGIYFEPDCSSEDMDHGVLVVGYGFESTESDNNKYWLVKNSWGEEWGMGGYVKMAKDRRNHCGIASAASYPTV
IDE cell inh cf = cellular human IDE inhibition, confirmation; shares compounds with IDE cell inh; HEK cells, FAbetaB cleavage, fluorescence polarization; inhibition, % at 5.59 µM; 1,200 tested, 51% active; AID 435028;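 active = mean inhibition across triplicate wells above the cutoff set by the earlier primary insulin-degrading enzyme screen, cut at about 16% in these data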;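 note: 0% = DMSO wells and 100% = 60 µM reference IDE inhibitor Ii1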
HEK293 tox = kills HEK cells in IDE inhibitor counter-screen; inhibition, % at 5.59 µM; AID 449730; HEK293 cytotoxicity, ATP luminescence; shares compounds with IDE cell inh; 1,200 tested, 28% active; in the data active = inhibition above about 22%;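 note: 0% = vehicle wells and 100% = reference cytotoxic drug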
An asterisk follows results filed as active.

What do the screens show for `Cc1ccc2ccc(C#N)cc2c1O`?
CaV13 FRET inh: -6

What do the screens show for `CCOc1ccc(NC(=O)Cn2sc3nc(C)cc(C)c3c2=O)cc1`?
IDE act: -52; ALR H2O2 inh: 19; IDE cell inh: 40*; PolyA inh: -6; PfM18AAP inh-1: 56*; PfM18AAP inh-2: 36*; CTSL1 confirm: -8; IDE cell inh cf: 11; HEK293 tox: 79*

What do the screens show for `Cc1cccc(N2CCN(C(=O)Cn3sc4nc(C)cc(C)c4c3=O)CC2C)c1` (stereo not drawn)?
IDE act: -73; ALR H2O2 inh: 95*; IDE cell inh: 41*; PolyA inh: 3; PfM18AAP inh-1: 49*; PfM18AAP inh-2: 17; CTSL1 confirm: -3; IDE cell inh cf: 12; HEK293 tox: 76*

Results for CC(=Nc1ccc(O)cc1)c1sc2ccccc2c1O ?
IDE act: -28; ALR H2O2 inh: -2; IDE cell inh: 27*; PolyA inh: -15; PfM18AAP inh-1: 55*; PfM18AAP inh-2: -39; CTSL1 confirm: 3; IDE cell inh cf: 35*; HEK293 tox: 19

How did Cc1[nH]n(-c2ccccc2)c(=S)c1C=NCCCN=Cc1c(C)[nH]n(-c2ccccc2)c1=S do in these assays?
IDE act: -16; ALR H2O2 inh: 5; CaV13 FRET inh: -13; IDE cell inh: 32*; PolyA inh: -3; PfM18AAP inh-1: 59*; PfM18AAP inh-2: -4; CTSL1 confirm: 1; IDE cell inh cf: 4; HEK293 tox: 123*

What do the screens show for `CC[n+]1c(C)sc2c3ccsc3ccc21`?
IDE act: -21; ALR H2O2 inh: 46; CaV13 FRET inh: 8; IDE cell inh: 42*; PolyA inh: 3; PfM18AAP inh-1: 55*; PfM18AAP inh-2: 9; CTSL1 confirm: 6; IDE cell inh cf: 10; HEK293 tox: 2

What do the screens show for `Cc1nn(-c2ccc(Cl)cc2)c(=O)c2ccccc12`?
IDE act: 4; ALR H2O2 inh: -15; CaV13 FRET inh: -4; IDE cell inh: -3; PolyA inh: -34; PfM18AAP inh-1: 0

How did Cc1cnc(NC(=O)CSc2ccccc2)s1 do in these assays?
IDE act: -2; ALR H2O2 inh: -4; CaV13 FRET inh: -6; IDE cell inh: 2; PolyA inh: 14; PfM18AAP inh-1: 3

How did O=c1c2c([N+](=O)[O-])cc([N+](=O)[O-])cc2sn1Cc1ccccc1 do in these assays?
IDE act: -32; ALR H2O2 inh: 13; CaV13 FRET inh: -4; IDE cell inh: 84*; PolyA inh: -59; PfM18AAP inh-1: 79*; PfM18AAP inh-2: 72*; CTSL1 confirm: 2; IDE cell inh cf: 24*; HEK293 tox: 92*

How did NS(=O)(=O)c1ccc(CCNC(=O)CSc2nc3ccccc3c(=O)n2CCN2CCOCC2)cc1 do in these assays?
IDE act: 2; ALR H2O2 inh: -14; CaV13 FRET inh: -3; IDE cell inh: 6; PolyA inh: -9; PfM18AAP inh-1: -3

What do the screens show for `CCN1/C(=C\C(=S)Nc2ccccc2)Sc2ccccc21`?
IDE act: -5; CaV13 FRET inh: -5; IDE cell inh: 21*; PolyA inh: -10; PfM18AAP inh-1: 41*; PfM18AAP inh-2: 15; CTSL1 confirm: 2; IDE cell inh cf: 2; HEK293 tox: 13

How did N#C/C(=C/c1ccc(O)c(O)c1)c1nc2ccccc2[nH]1 do in these assays?
IDE act: -49; ALR H2O2 inh: 90*; CaV13 FRET inh: -5; IDE cell inh: 47*; PolyA inh: -18; PfM18AAP inh-1: 62*; PfM18AAP inh-2: 43*; CTSL1 confirm: -1; IDE cell inh cf: 93*; HEK293 tox: 9

How did Cc1cc(C)c2c(=O)n(CC(=O)Nc3ccc(Cl)cc3)sc2n1 do in these assays?
IDE act: -58; ALR H2O2 inh: -16; CaV13 FRET inh: -2; IDE cell inh: 46*; PolyA inh: -12; PfM18AAP inh-1: 57*; PfM18AAP inh-2: 47*; CTSL1 confirm: 7; IDE cell inh cf: 9; HEK293 tox: 76*

What do the screens show for `CCOC(=O)C1CC(C)=C(C)CC1C(=O)O` (stereo not drawn)?
IDE act: 2; ALR H2O2 inh: -6; CaV13 FRET inh: -4; IDE cell inh: 2; PolyA inh: 4; PfM18AAP inh-1: -3

Results for Cc1ccc(NC(=O)Cn2sc3nc(C)cc(C)c3c2=O)c(Cl)c1 ?
IDE act: -63; ALR H2O2 inh: -4; CaV13 FRET inh: -17; IDE cell inh: 54*; PolyA inh: -7; PfM18AAP inh-1: 67*; PfM18AAP inh-2: 45*; CTSL1 confirm: 5; IDE cell inh cf: 11; HEK293 tox: 27*

Results for CCn1c(SCC(=O)Nc2nnc(C)s2)nc2c(c1=O)SC(C)C2 (stereo not drawn) ?
IDE act: 3; ALR H2O2 inh: 1; CaV13 FRET inh: 14; IDE cell inh: 0; PolyA inh: -9; PfM18AAP inh-1: -1

Results for CCCn1cnc2cc(NCc3ccc(Br)cc3)ccc21 ?
IDE act: 1; ALR H2O2 inh: 44; CaV13 FRET inh: -4; IDE cell inh: 2; PolyA inh: 13; PfM18AAP inh-1: 18

Results for COc1ccc(Cc2ccc(OC)c(N)c2)cc1N ?
IDE act: 4; ALR H2O2 inh: inconclusive; CaV13 FRET inh: -8; IDE cell inh: -6; PolyA inh: 15; PfM18AAP inh-1: -6

What do the screens show for `O=C(Nn1c(O)c(C=C2N=c3ccccc3=N2)sc1=S)c1ccccc1Cl`?
IDE act: -5; ALR H2O2 inh: 40; CaV13 FRET inh: -4; IDE cell inh: 17*; PolyA inh: 8; PfM18AAP inh-1: 54*; PfM18AAP inh-2: -30; CTSL1 confirm: -1; IDE cell inh cf: 10; HEK293 tox: 8

Results for NNC(=O)CSc1ncc(-c2ccccc2)[nH]1 ?
IDE act: -8; ALR H2O2 inh: 36; CaV13 FRET inh: -6; IDE cell inh: -8; PolyA inh: -3; PfM18AAP inh-1: 4

Screens (PubChem)
